Paper PMC4552634, “A New Set of Chemical Starting Points with Plasmodium falciparum Transmission-Blocking Potential for Antimalarial Drug Discovery” (PLoS ONE, 2015)
Screen size: about 13,000 compounds; about 3,200 (25%) showed an effect of 50% or more. Some of the results follow.

These compounds were tested on P. falciparum stage V gametocytes. Settings: 48 h, 5 µM; inhibitor.
Parameters: BacTiter-Glo ATP luminescence viability of purified stage V gametocytes in 384-well plates, per cent inhibition versus DMSO
With `CN(C)c1ccc(-c2cscc2C(=O)NC2CCCN(Cc3cccnc3)C2)cc1` (stereo not drawn) [TCMDC-134489] the “% Inhibition” value was 34.49%.
In the case of `O=C(Nc1ccc(F)c(Cl)c1)NC1CCN(c2ccnc3cc(Cl)ccc23)C1` (centres unmarked) [TCMDC-133404], the “% Inhibition” value was -39.28%.
In the case of `Cc1cc(Nc2c(C(N)=O)cnc3cc(-c4ccoc4)ccc23)ccc1N1CCN(C)CC1.Cl` [TCMDC-135441], the “% Inhibition” value was -28.97%.
For `COc1ccc(CNCc2ccc(-c3cccc(-c4nc5ccc(C(F)(F)F)cc5[nH]4)c3)cc2)cc1` [TCMDC-132731], the “% Inhibition” value was -22.42%.
With `O=C(C=Cc1ccc(Cl)c(Cl)c1)NCCCCCN1CCC(c2[nH]nc3ccccc23)CC1` [TCMDC-139402] the “% Inhibition” value was -6.391%.
In the case of `CCOc1ccc(Br)cc1/C=C/C(=O)Nc1ccc2c(c1)CN(C)CCC2` [TCMDC-133944], the “% Inhibition” value was 3.1%.
In the case of `Cc1ccc(-n2nc3ccc(NC(=O)c4ccc([N+](=O)[O-])o4)cc3n2)cc1C` [TCMDC-123655], the “% Inhibition” value was 20.82%.
For `COCCNCc1ccc(-c2cccc(CN(C(=O)NCCc3ccccc3)C3CCN(Cc4ccccc4)CC3)c2)cc1` [TCMDC-140616], the “% Inhibition” value was 102.8%.
For `Cn1cc(CN2CCC(CCOC(c3ccccc3)c3ccccc3)CC2)cn1` [TCMDC-136046], the “% Inhibition” value was 75.05%.
`O=C(NCCCCN1CCC(c2ccc3c(c2OCc2ccccn2)CCCC3)CC1)c1ccc(NC(=O)c2ccc(Cl)cc2)cc1` [TCMDC-138720] was tested, and the “% Inhibition” value was 101.6%.
In the case of `O=C(N/C(=C/c1cccc([N+](=O)[O-])c1)c1nc2ccccc2[nH]1)c1cccc(Br)c1` [TCMDC-123667], the “% Inhibition” value was 25.9%.
`COc1cc(C(=O)N2CCN(C(C)C)CC2)ccc1CN(C)CCCCN1CCN(c2cccc(Cl)c2Cl)CC1` [TCMDC-136506] was tested, and the “% Inhibition” value was 104.3%.
In the case of `Clc1ccc2nnc(-c3c(Cl)cccc3Cl)n2n1` [TCMDC-124489], the “% Inhibition” value was 23.9%.
For `COc1ccc2ncc(F)c(CCN3CC(O)C(CNCc4ccc5ccccc5c4)C3)c2n1` (centres unmarked) [TCMDC-136528], the “% Inhibition” value was 43.95%.
For `O=C(Nc1ccccc1)c1ccc(N2CCC(COc3cccc(C(F)(F)F)c3)CC2)nc1` [TCMDC-134507], the “% Inhibition” value was -9.482%.
With `Cc1cccc2[nH]c(-c3cccc(-c4cccc(CN5CCC(CO)CC5)c4)c3)nc12` [TCMDC-133131] the “% Inhibition” value was -22.3%.
For `Cc1cc(NCC(c2ccccc2)c2ccccc2)nc(NCc2ccc(C(F)(F)F)cc2)n1` [TCMDC-138302], the “% Inhibition” value was 69.12%.
For `N#Cc1cccc(CNC(=O)c2cccc(Nc3ccnc4ccc(F)cc34)c2)c1` [TCMDC-136309], the “% Inhibition” value was 21.53%.
For `O=C(Nc1ccccc1Cl)c1cc2ccccc2cc1O` [TCMDC-123494], the “% Inhibition” value was 9.579%.
With `Cn1cccc1CCNCc1ccc(-c2cccc(-c3nc4ccccc4[nH]3)c2)cc1.O=C(O)C(F)(F)F` [TCMDC-132543] the “% Inhibition” value was 2.509%.
`CCCNCc1ccc(-c2ccc(CN(CCOC)C(=O)COc3ccccc3Cl)cc2)nc1` [TCMDC-141541] was tested, and the “% Inhibition” value was 51.3%.
With `CCN(CC)CCNC(=O)c1ccc(NC(=O)c2ccc(-c3cc(NC(=O)CC4CCCC4)ccc3C)cc2)cc1` [TCMDC-133707] the “% Inhibition” value was 110.3%.
In the case of `CCN(CCNC(=O)Cn1c(C)cc2cc([N+](=O)[O-])ccc21)c1cccc(C)c1` [TCMDC-140764], the “% Inhibition” value was 1.649%.
`COc1ccc(-c2nc(NC(=O)Cc3ccc(OC)c(OC)c3)sc2C)cc1` [TCMDC-123619] was tested, and the “% Inhibition” value was 10.74%.
For `CCn1c(-c2nonc2N)nc2c(-c3cccc(NC(=O)Nc4ccc(C#N)cc4)c3)ncc(OCCCN)c21` [TCMDC-136194], the “% Inhibition” value was 88.46%.
With `Cc1cc(NC(=O)[C@H](CC(C)C)Nc2ccc(C#N)c3ccccc23)ccc1F` [TCMDC-136623] the “% Inhibition” value was -63.41%.
For `COc1cccc2cc(C(=O)N[C@@H](CC(C)C)C(=O)N[C@H](C=NN(C)C(=O)OC(C)(C)C)Cc3ccccc3)oc12` [TCMDC-136133], the “% Inhibition” value was 30.7%.
For `COc1ccccc1Cc1nc2ccccc2nc1SCC(=O)Nc1cccc(C(F)(F)F)c1` [TCMDC-123879], the “% Inhibition” value was 0.3581%.
For `O=C(NCc1cccs1)[C@H](Cc1ccccc1)Nc1ccnc(NCCc2ccccc2)n1` [TCMDC-134810], the “% Inhibition” value was 62.6%.
`CN1CCN(c2cc(NC(=O)Nc3cccc(Cl)c3Cl)ccc2Cl)CC1` [TCMDC-139114] was tested, and the “% Inhibition” value was -11.69%.
With `COc1ccccc1-c1csc(C(=O)NCC2CCN(Cc3ccc(C(C)(C)C)cc3)C2)c1` (centres unmarked) [TCMDC-134511] the “% Inhibition” value was -88.72%.
With `Cc1ccc(NC(=O)c2cc(Br)cc(N3CCC(N(C)C)CC3)c2)cc1F` [TCMDC-135144] the “% Inhibition” value was -10.77%.
For `CCOC(=O)C1=C(C)N=c2sc(=Cc3cc(Cl)ccc3O)c(=O)n2C1c1cc(OC)c(OC)cc1Br` (stereo not drawn) [TCMDC-124116], the “% Inhibition” value was 34.65%.
With `O=C(NCC1CCN(Cc2ccc3c(c2)OCCO3)C1)c1cc(-c2cccc(C(F)(F)F)c2)cs1.O=C(O)C(F)(F)F` (stereo not drawn) [TCMDC-134458] the “% Inhibition” value was 1.256%.
With `COc1ccc(Nc2nc(NC3CCCC3)cc(-c3ccc(OC)cc3)n2)cc1` [TCMDC-133468] the “% Inhibition” value was -75.14%.
In the case of `COc1ccc2nc3cc(Cl)ccc3c(Nc3ccc(Oc4ccc(Nc5c6ccc(Cl)cc6nc6ccc(OC)cc56)cc4)cc3)c2c1.Cl` [TCMDC-137674], the “% Inhibition” value was -12.74%.
For `c1ccc2[nH]c(CN(Cc3nc4ccccc4[nH]3)Cc3nc4ccccc4[nH]3)nc2c1` [TCMDC-124132], the “% Inhibition” value was -49.22%.
`COc1cc(CCON2C(N)=NC(N)=NC2(C)C)cc(OC)c1OC` [TCMDC-131368] was tested, and the “% Inhibition” value was -0.5645%.
For `CN(C)CCOc1cc(NC(=O)Nc2ccc(-c3ccncc3)c(Cl)c2)ccc1I` [TCMDC-139135], the “% Inhibition” value was 19.45%.
`CCOC(=O)NC1=NC(C)(C)N(OCCCOc2cc(Cl)c(Cl)cc2Cl)C(N)=N1` [TCMDC-131741] was tested, and the “% Inhibition” value was -6.814%.
In the case of `Cc1ccc2nc(N(CCCn3ccnc3)C(=O)C=Cc3cccs3)sc2c1` [TCMDC-124927], the “% Inhibition” value was 1.025%.
